The test system of this assay is K562 SF3B1 K700E vs K562 SF3B1 WT. The experiment in a line: surviving fraction ratio K562 SF3B1 K700E / K562 SF3B1 WT (each relative to DMSO); higher = less selective killing of SF3B1 K700E cells. The note with it: 5 days. The method, then:
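Drug-sensitivity screen of an in-house 80-compound library in isogenic K562 SF3B1 K700E versus SF3B1 WT cells. 250 cells/well in 384-well plates were exposed 24 h after seeding to 0.5-1000 nM compound for 5 days, and viability was read by CellTiter-Glo. Surviving fraction is relative to DMSO, and the value is the ratio of surviving fraction in K700E to WT cells; the paper calls ratio <0.6 with P<0.01 selective.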

Consider `CO[C@H]1C[C@@H]2CC[C@@H](C)[C@@](O)(O2)C(=O)C(=O)N2CCCC[C@H]2C(=O)O[C@H]([C@H](C)C[C@@H]2CC[C@@H](OCCO)[C@H](OC)C2)CC(=O)[C@H](C)/C=C(\C)[C@@H](O)[C@@H](OC)C(=O)[C@H](C)C[C@H](C)/C=C/C=C/C=C/1C` [everolimus], for which the “surviving fraction ratio K562 SF3B1 K700E / K562 SF3B1 WT” value by setting is: (0.5nM) 0.697; (1nM) 0.655; (5nM) 0.712; (10nM) 0.806; (50nM) 0.702; (100nM) 0.697. For the same compound, the “surviving fraction ratio K562 SF3B1 K700E / K562 SF3B1 WT” value is 0.824 (500nM) and 0.967 (1000nM).

Turning to `CCC1=C[C@@H]2CN(C1)Cc1c([nH]c3ccccc13)[C@@](C(=O)OC)(c1cc3c(cc1OC)N(C)[C@H]1[C@@](O)(C(=O)OC)[C@H](OC(C)=O)[C@]4(CC)C=CCN5CC[C@]31[C@@H]54)C2` [vinorelbine], the “surviving fraction ratio K562 SF3B1 K700E / K562 SF3B1 WT” value was found to be 1.02 (0.5nM); 0.921 (1nM); 0.475 (5nM); 0.385 (10nM); 1.53 (50nM); 1.9 (100nM). Further, the “surviving fraction ratio K562 SF3B1 K700E / K562 SF3B1 WT” value is, setting by setting: (500nM) 1.97; (1000nM) 1.89.

`NS(=O)(=O)OC[C@@H]1C[C@@H](n2ccc3c(N[C@H]4CCc5ccccc54)ncnc32)C[C@@H]1O`: the “surviving fraction ratio K562 SF3B1 K700E / K562 SF3B1 WT” value (0.5nM) amounted to 0.743; the “surviving fraction ratio K562 SF3B1 K700E / K562 SF3B1 WT” value (1nM) amounted to 0.708; the “surviving fraction ratio K562 SF3B1 K700E / K562 SF3B1 WT” value (5nM) turned out to be 0.772; the “surviving fraction ratio K562 SF3B1 K700E / K562 SF3B1 WT” value (10nM) is 0.687; the “surviving fraction ratio K562 SF3B1 K700E / K562 SF3B1 WT” value (50nM) is 0.74; the “surviving fraction ratio K562 SF3B1 K700E / K562 SF3B1 WT” value (100nM) amounted to 1.51. In addition, the “surviving fraction ratio K562 SF3B1 K700E / K562 SF3B1 WT” value stood at 1.22 (500nM) and 1.07 (1000nM).

On to `O=C(O)C1(C(=O)O)CCC1.[NH2-].[NH2-].[Pt+2]` [carboplatin], for which the “surviving fraction ratio K562 SF3B1 K700E / K562 SF3B1 WT” value runs as follows: (0.5nM) 0.765; (1nM) 0.799; (5nM) 0.905; (10nM) 0.829; (50nM) 0.917; (100nM) 0.764. Also, the “surviving fraction ratio K562 SF3B1 K700E / K562 SF3B1 WT” value turned out to be 0.917 (500nM) and 0.762 (1000nM).

For the compound `C[C@]1(O)C[C@@H](c2nc(-c3ccc4ccc(-c5ccccc5)nc4c3)c3c(N)nccn32)C1`, the “surviving fraction ratio K562 SF3B1 K700E / K562 SF3B1 WT” value (0.5nM) is 0.876; the “surviving fraction ratio K562 SF3B1 K700E / K562 SF3B1 WT” value (1nM) amounted to 0.823; the “surviving fraction ratio K562 SF3B1 K700E / K562 SF3B1 WT” value (5nM) is 0.862; the “surviving fraction ratio K562 SF3B1 K700E / K562 SF3B1 WT” value (10nM) was 0.829; the “surviving fraction ratio K562 SF3B1 K700E / K562 SF3B1 WT” value (50nM) came out at 0.861; the “surviving fraction ratio K562 SF3B1 K700E / K562 SF3B1 WT” value (100nM) amounted to 0.795. Further, the “surviving fraction ratio K562 SF3B1 K700E / K562 SF3B1 WT” value reads like this: (500nM) 0.804; (1000nM) 0.873.

Values taken from the supplement of paper PMC10412459.
